Test results taken from PubChem BioAssay AID1362 (SRMLSC, 2008).
The whole screen tested about 190,000 compounds, of which about 4,000 (2.1%) were called active. The sample holds actives, similar compounds and a random draw of the others, so the mix is not that of the screen. Rule as the data show it: active = inhibition above about 58%; inactive = the rest, inconclusive results apart; tested in S. cerevisiae.

Experiment: growth inhibition of WT strain, primary screen, mitochondrial fusion inhibitor project, WT and mutant strains, chemical genetic (AID 1362)
Conditions: mitochondrial fusion phenotypic screen, at 10 µM
[1] = WT strain, growth inhibition, stronger effect = higher value

Row | Structure (SMILES) | inhibition [1] | inhibition (mutant strain inhibition)
1 | COc1ccc2[nH]c(C)c(CCN(Cc3cccs3)C(=S)Nc3ccccc3OC)c2c1 | 10.9% (inactive) | 3.89%
2 | CC(Sc1nncn1C)C(=O)Nc1cc(C(F)(F)F)ccc1N1CCOCC1 (stereo not drawn) | -29% (inactive) | -7.18%
3 | S=c1[nH]nc(COc2ccccc2)n1-c1ccccc1 | -7.14% (inactive) | -7.05%
4 | O=C(/C=C/c1ccc(Cl)cc1)N1CCN(c2ccccc2[N+](=O)[O-])CC1 | 65.4% (active) | 39.2%
5 | COc1nc(NC2CCCCC2)nc(N2CCCCCC2)n1 | 66.3% (active) | 28.3%
6 | Cc1cc2ncn(CCCCOc3ccccc3)c2cc1C | 62.5% (active) | 44.6%
7 | COCCCNC(=S)NCCNc1nc2cc(C)c(C)cc2cc1C#N | 7.68% (inactive) | 10.7%
8 | CS(=O)(=O)N(CC(=O)N/N=C/c1ccccn1)c1ccc(Oc2ccccc2)cc1 | 13% (inactive) | 10.6%
9 | Cc1nnc(SC(C(=O)Nc2cc(Cl)cc(Cl)c2)c2ccccc2)[nH]c1=O (stereo not drawn) | 1.45% (inactive) | 9.8%
10 | C/C(=N\NC(=O)c1cccc(N2CCCC2=O)c1)c1ccc(N)cc1 | -2.44% (inactive) | -3.4%
11 | O=C(c1ccc(CSc2ccccc2)cc1)N1CCCCCC1 | 38.9% (inactive) | 19.1%
12 | COc1cccc(-c2cc3nc4c(c(N5CCC6(CC5)OCCO6)n3n2)CCCC4)c1 | 69.6% (active) | 33.9%
13 | c1ccc(Nc2nc(N3CCOCC3)c3ccccc3n2)cc1 | 44.7% (inactive) | 45.5%
14 | O=C(O)c1ccc(NC(=O)c2cccs2)cc1 | -8.36% (inactive) | 1.63%
15 | O=S(=O)(c1ccc2c(c1)OCCO2)N1CCc2ccccc21 | -3.01% (inactive) | -8.75%
16 | OCC1(CCOc2ccccc2)CCN(Cc2cn[nH]c2-c2ccccc2)CC1 | 15.8% (inactive) | -2.31%
17 | O=C(COC(=O)c1ccc(O)cc1)Nc1nccs1 | -7.58% (inactive) | 1.79%
18 | CN(CCC#N)c1ncnc2scc(-c3ccccc3)c12 | 23.5% (inactive) | 28.2%
19 | CC(Sc1nc2ccccc2c(=O)n1Cc1ccco1)C(=O)c1ccccc1 (stereo not drawn) | 69.4% (active) | 31.3%
20 | O=C(NC1(C(F)(F)F)NC(=O)N(C2CCCCC2)C1=O)c1ccco1 (stereo not drawn) | -16.6% (inactive) | -15.1%
21 | O=C(CCN1c2ccccc2Sc2ccccc21)Nc1ccccc1 | 69.8% (active) | 43.4%

Row | Structure (SMILES) | inhibition [1] | inhibition (mutant strain inhibition)
22 | COc1ccc(OC)c(C(=O)c2coc3ccc(OC)cc23)c1 | 80.9% (active) | 15.4%
23 | CC(=O)NC(NC(=S)Nc1c(C)n(C)n(-c2ccccc2)c1=O)C(Cl)(Cl)Cl (stereo not drawn) | 15.8% (inactive) | 0.58%
24 | O=C(CCCn1c(=O)c2sccc2n(CC(=O)NCC2CCCO2)c1=O)NCc1ccco1 (stereo not drawn) | 2.48% (inactive) | 3.2%
25 | O=C(O)Cc1ccc(NCc2ccccc2Cl)cc1 | 2.97% (inactive) | -2.38%
26 | CN1C(=O)C(CC(=O)Nc2ccccc2)S/C1=N/c1nccs1 (stereo not drawn) | -7.94% (inactive) | 3.24%
27 | COc1cccc(NC(=O)COC(=O)CCOc2ccccc2OC)c1 | -0.47% (inactive) | -4.38%
28 | Cc1ccc(NC(=S)N(CCCN2CCC(C)CC2)Cc2ccco2)cc1 | 2.89% (inactive) | 13.6%
29 | S=c1[nH]nc(-c2ccccc2)n1/N=C/c1c[nH]c2ccccc12 | 1.16% (inactive) | 0%
30 | O=C(OCC(=O)c1cccs1)C1=COCCO1 | 9.96% (inactive) | 20.9%
31 | O=C(O)CSc1nccc2ccccc12 | -2.02% (inactive) | -7.45%
32 | Cc1ccc(Cl)c(NC(=O)CN2CCN(C=O)CC2)c1 | -7.62% (inactive) | 12.5%
33 | Cc1cccc(NC(=S)N2CCCC(c3nc4ccccc4[nH]3)C2)c1 (stereo not drawn) | -10.4% (inactive) | 0.82%
34 | O=C(Nc1cccc(O)c1)c1ccc(C(=O)c2ccccc2)o1 | -18.9% (inactive) | 0.34%
35 | CCc1cccc(C)c1NC(=S)N(CCCN1CCN(C)CC1)Cc1cccs1 | 4.55% (inactive) | 8.76%
36 | CSc1cccc(NC(=S)N(C(C)C)C(C)c2ccccn2)c1 (stereo not drawn) | 31.2% (inactive) | 20.5%
37 | CN1CCCN(C(=O)C2CCCCC2)CC1 | 2.94% (inactive) | -4.71%
38 | Cc1cccc(/C=N/NC(=O)CNc2cccc3ccccc23)n1 | 18.4% (inactive) | 3.37%
39 | NC(=O)c1sc2nc3c(c(-c4ccccc4)c2c1N)CCC3 | -6.05% (inactive) | -18.6%
40 | O=C(CCCN1C(=O)/C(=C/c2ccco2)SC1=S)Nc1ccccc1 | 1.95% (inactive) | -17.3%
41 | Cc1cc(C)cc(NC(=S)NCc2ccc(F)cc2)c1 | 42.3% (inactive) | 3.44%
42 | Cc1nn(-c2ccccc2)c(Cl)c1C(=O)Nc1ccccc1 | 24.7% (inactive) | -5.62%

Row | Structure (SMILES) | inhibition [1] | inhibition (mutant strain inhibition)
43 | COCCN(C(=O)c1ccccc1F)c1c(N)n(Cc2ccccc2)c(=O)[nH]c1=O | 4.27% (inactive) | 0.13%
44 | COc1cccc(C(=O)Oc2cc(C)[nH]c(=O)c2[N+](=O)[O-])c1 | 15.8% (inactive) | -9.84%
45 | CCN=C1SC(CC(=O)Nc2ccc(C)cc2)C(=O)N1CC (stereo not drawn) | -14.8% (inactive) | 6.26%
46 | CCn1cc(C(=O)NCCCN2CCCCCC2)c(=O)c2cc(S(=O)(=O)N3CCc4ccccc4C3)ccc21 | 4.36% (inactive) | -2.13%
47 | CC(C)(c1ccccc1)c1ccc(OCCN)cc1 | 79.8% (active) | 43.4%
48 | CC(c1ccco1)N(C(=O)COc1ccccc1[N+](=O)[O-])c1ccccn1 (stereo not drawn) | 70.6% (active) | 2.58%
49 | CCC1(CC)Cc2ccccc2-c2nc3ccccc3c(=O)n21 | -30.3% (inactive) | 0.33%
50 | CC(CO)NCC12CC3CC(CC(C3)C1)C2 (stereo not drawn) | -17.6% (inactive) | -8.59%
51 | COc1cccc(-c2nc(S(=O)(=O)c3ccccc3)c(N3CCOCC3)o2)c1 | -12% (inactive) | -5.11%
52 | COc1cc(NS(=O)(=O)c2ccccc2)ccc1-n1nc(C)cc1C | -33.7% (inactive) | 2.02%
53 | Cc1nn(-c2ccccc2)c(Cl)c1/C=C/C(=O)c1ccc(O)cc1 | -8.06% (inactive) | 3.09%
54 | CC1CCN(CCC(=O)Nc2ccccc2)CC1 | -7.63% (inactive) | -10%
55 | CC1=NN(c2cccc(Cl)c2)C(=O)C12CC(C)=C(C)CS2 (stereo not drawn) | 71.2% (active) | 49.2%
56 | COc1ccc(NC(=O)C(Br)C(C)C)cc1 (stereo not drawn) | -7.51% (inactive) | 2.44%
57 | COCC(C)NC(=O)CSc1nc2nn(-c3ccccc3)c(=O)c-2c2n1CCCCC2 (stereo not drawn) | 0.91% (inactive) | -15.1%
58 | Fc1ccc(COc2cccc(-c3n[nH]c(=S)o3)c2)cc1 | -4.32% (inactive) | -2.8%
59 | CCOC(=O)C1CCc2nc3ccccc3c(=O)n21 (stereo not drawn) | 96.7% (active) | 18.1%
60 | O=[N+]([O-])c1ccccc1NCc1ccc(Cl)cc1 | 21.2% (inactive) | 13.9%
61 | COCCn1c(CN(Cc2ccccc2)Cc2ccccc2)nc2c1c(=O)n(C)c(=O)n2C | 13% (inactive) | -1.28%
62 | CCOC(=O)c1ccc[n+](CC(=O)Nc2ccccc2OC(F)F)c1 | -21.9% (inactive) | -5.87%
63 | Cc1cc(C)cc(C(=O)NC2C(=O)N3C(C(=O)O)=C(CSc4nnc(C)s4)CSC23)c1 (stereo not drawn) | 4% (inactive) | -0.51%

Row | Structure (SMILES) | inhibition [1] | inhibition (mutant strain inhibition)
64 | CC1(c2ccccc2)CC(C)(C)N(C(=O)c2cc([N+](=O)[O-])cc([N+](=O)[O-])c2)c2ccccc21 (stereo not drawn) | 57% (inactive) | 35.9%
65 | O=C1Nc2ccc([N+](=O)[O-])cc2C1=Nc1cccc(CO)c1 | 0.18% (inactive) | 6.98%
66 | Fc1cccc(Cl)c1CSc1ccc(-c2ccco2)nn1 | 75.3% (active) | 67.7%
67 | O=C(COC(=O)c1c2c(nc3ccccc13)/C(=C\c1cccs1)CCC2)Nc1ccccc1Cl | 15.8% (inactive) | 3.86%
68 | O=C(N/N=C/c1c(Cl)[nH]c2ccccc12)c1sc2ccccc2c1Cl | 61.8% (active) | 41.3%
69 | COc1ccc(C2CC(c3cccs3)=NN2c2ccc(F)cc2)cc1OC (stereo not drawn) | 30.3% (inactive) | 11.7%
70 | O=C(CN(CC1CCCO1)C(=O)CNS(=O)(=O)c1ccc(F)cc1)NCc1ccco1 (stereo not drawn) | -16.3% (inactive) | -1.9%
71 | CCNC(=S)NNC(=O)c1ccc2ncccc2c1 | -18.5% (inactive) | -0.98%
72 | COc1ccc(NC(=O)Nc2ccc3nsnc3c2)cc1 | 23.1% (inactive) | -36.8%
73 | CCCN(CC1COc2ccccc2O1)C(=S)Nc1ccc(C)cc1 (stereo not drawn) | 65.7% (active) | 33.2%
74 | O=C(COC(=O)c1ccncc1)c1ccccc1 | -12.9% (inactive) | 3%
75 | CCC(C)(C)c1ccc(Oc2ccc(NC(=O)COC(=O)C3=COCCO3)cc2)cc1 | 60.5% (active) | 33.7%
76 | CCN1CCN(CC(=O)c2cc(OC)c(OC)c(OC)c2)CC1 | -2.06% (inactive) | -0.71%
77 | CC(C)c1nc(CNC(=O)CC2C(=O)NCCN2Cc2ccoc2)cs1 (stereo not drawn) | 1.8% (inactive) | 0.76%
78 | Cc1ccc(NCc2n[nH]c(=S)n2-c2ccccc2)cc1Cl | -7.14% (inactive) | 3.54%
79 | CCOc1ccc(NC(=O)CCC(=O)N/N=C/c2ccc([N+](=O)[O-])s2)cc1 | 60.3% (active) | 17.2%
80 | NS(=O)(=O)c1ccc(N2C(=O)C3C4CC(C(Br)C4Br)C3C2=O)cc1 (stereo not drawn) | -2.55% (inactive) | -12.2%
81 | COc1cccc(CNc2nc3nc4c(c(=O)n3[nH]2)CCC4)c1 | -0.87% (inactive) | -10.6%
82 | Cc1cc(NS(=O)(=O)c2ccc(NC(=O)c3cccc(OC(F)F)c3)cc2)nc(C)n1 | -7.81% (inactive) | 6.49%
83 | COc1ccccc1CSc1ncc(-c2ccc([N+](=O)[O-])cc2)[nH]1 | 63.4% (active) | 30.7%
84 | COc1cc(C)c(S(=O)(=O)N2CCOCC2)c(C)c1C | -12.4% (inactive) | -18.1%
